# Data from PubChem BioAssay (NCATS).
# Records with an inconclusive call do not appear. The source made the active and inactive calls. The call rests on the fitted dose curve; in most records, active means well fitted curve in the direction sought with a large enough effect; inconclusive means small, poorly fitted or top-dose-only effect, or another doubt; inactive means no such curve, though single readings can be large; an effect the other way counts as inactive or inconclusive.
# Legend:
# [1] = Quantitative High-Throughput drug screen in 47 multiple myeloma cell lines against the NCATS MIPE library collection: INA6_PLB cell viability assay (AID 1918965; further: nearly all actives have a fitted effect of over 55% in size; further: potency means the concentration at half of the fitted maximal effect); conditions: INA6 myeloma viability, CellTiter-Glo ATP luminescence, 48 h; series mostly up to 45.8 µM
# In short: (§1)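 CellTiter-Glo luminescence (ATP) after 48 h compound exposure, 37C/5% CO2; 500 cells/well; MIPE 4.0 approved/investigational drugs pinned in; DMSO = 100%, media only = 0% viability.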
# [2] = Quantitative High-Throughput drug screen in 47 multiple myeloma cell lines against the NCATS MIPE library collection: JJN3_DSMZ cell viability assay (AID 1918966; further: nearly all actives have a fitted effect of over 50% in size; further: potency means the concentration at half of the fitted maximal effect); conditions: JJN3 myeloma cells viability, CellTiter-Glo ATP, 48 h; series mostly up to 45.8 µM
# In short: (§2)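 Steps: seed 500 cells per well; pin-transfer MIPE 4.0 library; incubate 48 h at 37C, 5% CO2, humidified; add CellTiter-Glo, 5 min room temperature; read luminescence.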
# [3] = Quantitative High-Throughput drug screen in 47 multiple myeloma cell lines against the NCATS MIPE library collection: KMM1_JCRB cell viability assay (AID 1918960); conditions: KMM1 myeloma viability, CellTiter-Glo ATP luminescence, 48 h; series mostly up to 45.8 µM; further: nearly all actives have a fitted effect of over 30% in size; further: potency means the concentration at half of the fitted maximal effect
# In short: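 500 cells/well; MIPE 4.0 library pinned in; 48 h, 37 °C, 5% CO2; CellTiter-Glo ATP luminescence. Controls: DMSO = 100% viability, medium only = 0%.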
# [4] = Quantitative High-Throughput drug screen in 47 multiple myeloma cell lines against the NCATS MIPE library collection: KHM11_PLB cell viability assay (AID 1918962); conditions: KHM11 myeloma cell viability, CellTiter-Glo ATP luminescence, 48 h; series mostly up to 45.8 µM; further: nearly all actives have a fitted effect of over 35% in size; further: potency means the concentration at half of the fitted maximal effect
# In short: as §2
# [5] = Quantitative High-Throughput drug screen in 47 multiple myeloma cell lines against the NCATS MIPE library collection: JIM3_ECACC cell viability assay (AID 1918963; further: nearly all actives have a fitted effect of over 35% in size; further: potency means the concentration at half of the fitted maximal effect); conditions: JIM3 myeloma viability, CellTiter-Glo ATP, 48 h; series mostly up to 45.8 µM
# In short: as §2
# [6] = Quantitative High-Throughput drug screen in 47 multiple myeloma cell lines against the NCATS MIPE library collection: Karpas620_DSMZ cell viability assay (AID 1918959); conditions: Karpas620 myeloma viability, CellTiter-Glo ATP luminescence, 48 h; series mostly up to 45.8 µM; further: nearly all actives have a fitted effect of over 30% in size; further: potency means the concentration at half of the fitted maximal effect
# In short: as §2
# [7] = Quantitative High-Throughput drug screen in 47 multiple myeloma cell lines against the NCATS MIPE library collection: JIM1_ECACC cell viability assay (AID 1918964); conditions: JIM1 myeloma viability, CellTiter-Glo ATP luminescence, 48 h; series mostly up to 45.8 µM
# In short: as §2
# [8] = Quantitative High-Throughput drug screen in 47 multiple myeloma cell lines against the NCATS MIPE library collection: Karpas417_ECACC cell viability assay (AID 1918961); conditions: Karpas417 myeloma viability, CellTiter-Glo ATP luminescence, 48 h; viability (% of DMSO): at 45.8 µM (top of the series); further: potency means the concentration at half of the fitted maximal effect
# In short: as §1
structure (smiles),measurement,setting,value
COc1ccc(Cc2nccc3cc(OC)c(OC)cc23)cc1OC,Potency,[1],20.9 µM (active)
same,Potency,[2],16.6 µM (active)
CCC(=O)O[C@]1(C(=O)CO)CC[C@H]2[C@@H]3CCC4=CC(=O)CC[C@]4(C)[C@@H]3CC[C@@]21C,Potency,[3],inactive
same,Potency,[4],inactive
same,Potency,[5],inactive
same,Potency,[2],inactive
O=C(O)c1ccc(-c2cc3cccnc3c(-c3ccc4nonc4c3)n2)cc1,Potency,[4],20.9 µM (active)
COc1ccc2c3c1OC1C[C@@H](O)C=C[C@@]31CCN(C)C2 (stereo not given in full),Potency,[6],inactive
same,Potency,[3],inactive
same,Potency,[5],14.8 µM (active)
same,Potency,[7],inactive
same,Potency,[2],4.18 µM (active)
COc1ccc2cc(-c3nc(-c4ccc(S(C)=O)cc4)[nH]c3-c3ccncc3)ccc2c1 (stereo not given),Potency,[6],18.7 µM (active)
same,Potency,[3],23.5 µM (active)
same,Potency,[5],23.5 µM (active)
same,Potency,[1],14.8 µM (active)
CN1[C@@H]2CCC[C@@H]1CC(NC(=O)c1nn(C)c3ccccc13)C2 (stereo not given in full),Potency,[6],inactive
same,Potency,[3],inactive
same,Potency,[4],inactive
same,Potency,[5],inactive
same,Potency,[1],inactive
CCOC(CN1C(=O)[C@](CC(=O)Nc2ccc(C)cc2)(NC(=O)Nc2ccc(C)cc2)c2ccccc21)OCC,Potency,[6],16.6 µM (active)
same,Potency,[8],16.6 µM (active)
same,Potency,[1],23.5 µM (active)
CO[C@H]1C=CO[C@@]2(C)Oc3c(C)c(O)c4c(O)c(c5c(c4c3C2=O)NC2(CCN(CC(C)C)CC2)N=5)=NC(=O)C(C)=CC=C[C@H](C)[C@H](O)[C@@H](C)[C@@H](O)[C@@H](C)[C@H](OC(C)=O)[C@H]1C,Potency,[3],inactive
same,Potency,[5],inactive
same,Potency,[7],inactive
O=C1Nc2ccc(Cl)cc2C(C#CC2CC2)(C(F)(F)F)O1 (stereo not given),Potency,[1],20.9 µM (active)
CC(C)[C@H](CO)Nc1nc(Nc2ccc(C(=O)O)c(Cl)c2)c2ncn(C(C)C)c2n1,Potency,[4],0.0148 µM (active)
Cn1c(N2CCCCS2(=O)=O)nc(C(=O)NCc2ccc(F)cc2)c(O)c1=O,Potency,[3],inactive
same,Potency,[4],inactive
same,Potency,[5],inactive
same,Potency,[1],inactive
CC(C)n1nc(-c2ccc3oc(N)nc3c2)c2c(N)ncnc21,Potency,[5],0.0074 µM (active)
same,Potency,[1],0.0093 µM (active)
same,Potency,[2],0.0074 µM (active)
Cc1c[nH]c(C=C2C(=O)Nc3ccccc32)c1CCC(=O)O,Potency,[3],18.7 µM (active)
CO[C@H]1C[C@@H]2CC[C@@H](C)[C@@](O)(O2)C(=O)C(=O)N2CCCC[C@@H]2C(=O)O[C@H]([C@H](C)C[C@@H]2CC[C@H](OCCO)[C@H](OC)C2)CC(=O)[C@H](C)C=C(C)[C@@H](O)[C@@H](OC)C(=O)[C@H](C)C[C@H](C)C=CC=CC=C1C,Potency,[4],inactive
same,Potency,[2],6.62 µM (active)
NC(=O)c1cccc2[nH]c(-c3ccc([C@H]4CCCN4)cc3F)nc12,Potency,[5],14.8 µM (active)
same,Potency,[1],14.8 µM (active)
O=C(N[C@@H](c1ccccc1)[C@@H]1CCCCN1)c1cccc(C(F)(F)F)c1Cl,Potency,[6],inactive
same,Potency,[3],inactive
same,Potency,[5],inactive
same,Potency,[7],inactive
same,Potency,[1],inactive
same,Potency,[2],inactive
CC(C)(C)Cn1c(N)nc2ccc(-c3[nH]c(C(C)(C)C)nc3-c3ccc(F)cc3)nc21,Potency,[6],inactive
same,Potency,[3],inactive
same,Potency,[2],20.9 µM (active)
CCn1c(C(=O)N(C2CC2)C2CC2)cc2c3c(ncn3C)c(Nc3cc(C)n(C)n3)nc21,Potency,[5],18.7 µM (active)
same,Potency,[1],16.6 µM (active)
same,Potency,[2],20.9 µM (active)
CN(C[C@@H]1COCCO1)S(=O)(=O)Nc1ccc2ccc3ncc(-c4cnn(C)c4)cc3c(=O)c2c1,Potency,[3],1.48 µM (active)
same,Potency,[4],0.743 µM (active)
same,Potency,[1],4.18 µM (active)
CO[C@H]1C[C@@H]2CC[C@@H](C)[C@@](O)(O2)C(=O)C(=O)N2CCCC[C@@H]2C(=O)O[C@H]([C@@H](C)C[C@@H]2CC[C@H](O)[C@H](OC)C2)CC(=O)[C@H](C)C=C(C)[C@@H](O)[C@@H](OC)C(=O)[C@H](C)C[C@H](C)C=CC=CC=C1C,Potency,[6],16.6 µM (active)
same,Potency,[5],inactive
CO[C@H]1C[C@@H]2CC[C@@H](C)[C@@](O)(O2)C(=O)C(=O)N2CCCC[C@@H]2C(=O)O[C@H]([C@H](C)C[C@@H]2CC[C@H](OC(=O)C(C)(CO)CO)[C@H](OC)C2)CC(=O)[C@H](C)C=C(C)[C@@H](O)[C@@H](OC)C(=O)[C@H](C)C[C@H](C)C=CC=CC=C1C,Potency,[6],9.35 µM (active)
same,Potency,[5],20.9 µM (active)
c1ccc2c(-c3cnn4cc(-c5ccc(N6CCNCC6)cc5)cnc34)ccnc2c1,Potency,[1],2.35 µM (active)
O=C(Nc1ccccc1Br)N[C@@H]1CCN(c2ccc(C(F)(F)F)cn2)C1,Potency,[3],inactive
same,Potency,[8],inactive
same,Potency,[4],14.8 µM (active)
same,Potency,[5],18.7 µM (active)
C=CCc1ccc(O)c(-c2ccc(O)c(CC=C)c2)c1,Potency,[6],26.4 µM (active)
same,Potency,[5],20.9 µM (active)
same,Potency,[1],18.7 µM (active)
O=C1NC(=O)C(=Cc2cccc(C(F)(F)F)c2)S1,Potency,[8],26.4 µM (active)
CCNc1cc(NC2CCC(O)CC2)nc(Nc2ccc3c(ccn3Cc3ccccc3)c2)n1 (stereo not given),Potency,[5],20.9 µM (active)
O=c1ccn([C@@H]2O[C@H](CO)[C@H](O)[C@H]2O)c(=O)[nH]1,Potency,[6],inactive
same,Potency,[3],inactive
same,Potency,[4],inactive
same,Potency,[5],inactive
same,Potency,[1],inactive
same,Potency,[2],inactive
CNC(=O)c1ccccc1Sc1ccc2c(C=Cc3ccccn3)n[nH]c2c1,Potency,[6],0.264 µM (active)
same,Potency,[3],3.32 µM (active)
same,Potency,[1],18.7 µM (active)
Cc1cccc(Nc2nc(-c3ccncc3)cs2)c1,Potency,[3],23.5 µM (active)
same,Potency,[5],20.9 µM (active)
same,Potency,[1],18.7 µM (active)
COc1ncc(-c2ccc3nccc(-c4ccnnc4)c3c2)cc1NS(=O)(=O)c1ccc(F)cc1F,Potency,[8],inactive
same,Potency,[1],0.0235 µM (active)
same,Potency,[2],0.118 µM (active)
